Shown are actives, neighbours in structure and some others; about 19% of the full set was active somewhere.
DT40 TDP1 no CPT = qHTS for Inhibitors of human tyrosyl-DNA phosphodiesterase 1 (TDP1): qHTS in cells in absence of CPT | 420,000 compounds, 15% hits | DT40 Tdp1-/- hTDP1 cells, no CPT, ATP luminescence, 48 h | AID 686978, 2013 | Potency, µM (titrated, usually from 46.2 µM), without a hit: at the top dose activity change, negative = growth inhibition, usual class: inhibitors; note: potency is the fitted concentration of half-maximal effect; nearly all actives have a fitted effect of over 55% in size
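Camptothecin absent (DMSO only). Human TDP1-complemented DT40 knockout cells, 400 cells/well, 37 °C for minimum 48 hr; ATP measured via CellTiter-Glo, 30 min dark incubation, luminescence.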
IL1B secr inh = inhibitors of inflammasome signaling (IL-1 beta secretion); THP-1 LPS/ATP IL-1B secretion, AlphaLISA, 16 h; hits give low values; activity change, % at 57.5 µM; 360,000 compounds, 4.7% hits; in the data active = activity change below about -50%; inconclusive = mostly about -30% to -49%
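Secreted IL-1B measured by AlphaLISA bead assay after 16 h compound exposure of THP-1 cells; compounds (final up to 57.5 uM) added 1 h before LPS (250 ng/mL) and ATP (1.25 mM) stimulation; lower signal means less secretion.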
TDP1 cell CPT = growth inhibition of DT40 Tdp1-/-;hTDP1 cells with camptothecin (screen for TDP1 inhibitors). AID 686979. chicken DT40 Tdp1-/-;hTDP1 cells + 20 nM CPT, ATP luminescence, 48 h. 420,000 compounds, 12% hits. Potency, µM (series often up to 46.2 µM), without a hit: at the highest dose activity change, negative = growth inhibition, actives largely listed as inhibitors; note: potency is the fitted concentration of half-maximal effect; nearly all actives have a fitted effect of over 55% in size
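Cell growth measured by CellTiter-Glo luminescence after a minimum 48 h, 37 C compound exposure with 20 nM CPT in Tdp1-knockout DT40 cells stably expressing hTDP1, seeded 400/well; qHTS titration format.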
HT1080 IDH1KD tx = HT-1080 IDH1 knockdown cell toxicity (counter line); Potency, µM (doses to about 46.1 µM), for inactives: at the top dose activity, negative = toxicity, hits mostly cytotoxic; HT-1080 IDH1 knockdown viability, ATP luminescence, 48 h; 360,000 compounds, 2% hits;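 note: potency is the fitted concentration of half-maximal effect; 0% = DMSO wells and -100% = cell-free medium wells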
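CellTiter-Glo luminescence after 48 h compound exposure at 37 degrees C of IDH1-knockdown HT-1080 cells in 5% FBS RPMI. %Activity scaled between DMSO wells and cell-free media wells, with curves fitted and assigned curve classes.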
HT1080-NT tox = kills 2HG-producing HT-1080-NT fibrosarcoma cells; HT-1080-NT fibrosarcoma viability, CellTiter-Glo ATP luminescence, 48 h; Potency, µM (series often up to 46.1 µM), for inactives: at the highest dose activity, negative = less viability, most hits filed as cytotoxic; 360,000 compounds, 1.6% hits; AID 686970;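 note: NT is the 2HG producing partner of a matched IDH1 knockdown line; potency is the fitted concentration of half-maximal effect; 0% = DMSO-treated cells and -100% = media-only wells without cells; nearly all actives have a fitted effect of over 55% in size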
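Luminescent CellTiter-Glo readout after 48 hours of compound exposure at 37 degrees C defined viability of HT-1080-NT cells. Activity was normalized to DMSO wells and cell-free media wells; concentration-response curves were fitted and assigned curve classes.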
The depositor's hits bear a star; ? = inconclusive; . = no result shown; [ ] = dose if it differs, or a comment. Unless noted, calls come from the whole dose curve; as a rule, active = well fitted curve in the direction sought with a large enough effect; inconclusive = small, poorly fitted or top-dose-only effect, or another doubt; inactive = no such curve, though single readings can be large; an effect the other way counts as inactive or inconclusive. Unless noted, % is set by controls: 0 for no effect and ±100 for the full control effect.

SMILES | DT40 TDP1 no CPT | IL1B secr inh | TDP1 cell CPT | HT1080 IDH1KD tx | HT1080-NT tox
CS(=O)(=O)N(CC(=O)NCCSc1ccccn1)c1cccc2ccccc12 | -13% | 6 | -7% | 0% | -1%
CCOc1cc2c(c3c1C(c1ccccc1)N(S(=O)(=O)c1ccc(C)cc1)C3)C(=O)C=CC2=O (configuration not stated) | 0.58µM* | -118* | 0.52µM* | 12µM* | 6.5µM*
CCOC(=O)C1(C)CCCN(C(=O)c2cc(C#N)cs2)C1 (configuration not stated) | -1% | 0 | 5% | 2% | 31%
COc1ccc(S(=O)(=O)N2CCCCCC2)cc1C(=O)N(C)Cc1cccs1 | -21% | -15 | -19% | -23% | -3%
CCCCN1C(Nc2ccccc2)=NC[C@@H]1C | -3% | 11 | -16% | 13% | 6%
CCC(C(=O)NCc1ccc(OC)c(OC)c1)n1nc(C)c2c(C)n(-c3ccc(C)cc3)nc2c1=O (configuration not stated) | 23µM* | . | 16µM* | . | .
N/C(=N\O)c1cn(Cc2ccccc2Cl)c2ccccc12 | ? | -66* | ? | -27% | ?
Cc1oc2c(c1C(=O)NCc1ccccc1F)C1=NCCN1C=N2 | -11% | . | 0% | . | .
C=CCN1C=CC(=O)[C@@H](OC(=O)Nc2ccc(Br)cc2)[C@H]1c1ccccc1Br | ? | -20 | 23µM* | ? | ?
CCNc1ncc2nc(-c3ccccc3)c(=O)n(CCc3ccccc3)c2n1 | -12% | . | 2% | . | .
Fc1ccccc1N1CCN(C(c2cccs2)c2nnnn2CCc2ccccc2)CC1 (configuration not stated) | ? | 0 | ? | -2% | -3%
CC(C)CCn1c(=O)c2ccccc2n2c(=S)[nH]nc12 | ? | 27 | -23% | -13% | -20%
COc1cc(NC(=O)c2cc(-c3cccnc3)nc3ccc(Br)cc23)cc(OC)c1 | 21µM* | 8 | ? | 2% | 3%
CCCn1c(N)c(C(=O)CSc2nnc(Cc3ccccc3)o2)c(=O)n(C)c1=O | 23µM* | 79 | ? | ? | -17%
CCNC(=S)N1CCN(c2cccc(C(F)(F)F)c2)CC1 | 13µM* | -25 | 15µM* | 0% | 4%
CCCCC[C@@H](C)N1C[C@@H](COCc2ccccc2)Oc2cc(N3CCC[C@@H]3COC)ccc2S1(=O)=O | 16µM* | 56 | ? | -15% | -28%
Cc1ccc(Cn2cc(/C=N/NC(=O)Cc3nnc(NC(=O)c4ccc(C)cc4)s3)c3ccccc32)cc1 | 6.5µM* | -17 | 12µM* | 5% | 8%
O=C(COc1ccccc1)Nc1cc(Cl)ccc1Cl | -25% | 27 | ? | -4% | -5%
CC(C)C[C@H]1COc2cc(N3CCN(Cc4ccccc4F)CC3)ccc2S(=O)(=O)N1 | ? | 14 | ? | 2% | -5%
Cc1ccc(CN2C(=O)CCSc3ccc(Cl)cc32)cc1 | ? | 8 | -19% | -14% | -12%
O=C1[C@H]2[C@@H](c3ccccc3)N[C@]3(CCCN(Cc4ccc(C(F)(F)F)cc4)C3=O)[C@H]2C(=O)N1Cc1ccccc1 | ? | -28 | 18µM* | ? | ?
Nc1c(C(=O)NCc2ccccc2)sc2nc(N3CCOCC3)c3c(c12)CCCC3 | 21µM* | 62 | ? | -19% | -24%
O=C(Nc1ccccc1C(=O)N1CCN(c2cccc(Cl)c2)CC1)C1=CSCCO1 | 21µM* | -14 | 11% | -7% | -18%
Cc1ccc(-c2nc3sc(CCNC(=O)c4ccco4)c(C)n3n2)cc1 | 18µM* | . | ? | . | .
COC(=O)c1cccc(Nc2c(-c3ccc(OC)cc3)nc3nc[nH]n23)c1 | ? | . | 21µM* | . | .
SMILES | DT40 TDP1 no CPT | IL1B secr inh | TDP1 cell CPT | HT1080 IDH1KD tx | HT1080-NT tox
Cc1cccc(NC2=C/C(=N/S(=O)(=O)c3cccs3)c3ccccc3C2=O)c1 | 3.3µM* | -83* | 3.7µM* | 3.3µM* | 4.6µM*
CCC(=O)N1CCN(c2nc3ccc(Br)cc3s2)CC1 | 18µM* | -19 | ? | ? | ?
COc1cc(C(=O)N(Cc2cccc(Cl)c2)C2CCS(=O)(=O)C2)cc(OC)c1OC (configuration not stated) | -20% | -11 | -23% | 20% | 0%
COc1ccc(S(=O)(=O)N2CCN(c3nc(-c4cccs4)nc4ccccc34)CC2)cc1 | ? | . | ? | 1% | 1%
Cc1ccc(C(=O)N/C(=C\c2cccs2)C(=O)NCCCn2ccnc2)cc1C | 4% | -2 | -5% | 10% | 11%
CN1C(=O)N(C)c2cccc3cccc1c23 | 25% | -8 | 3% | 12% | 16%
COc1ccc(NC(=O)c2c(C)oc3ccc(O)c(CN4CCN(Cc5ccccc5)CC4)c23)cc1 | 12µM* | . | 21µM* | . | .
CCc1ccccc1NC(=S)N(CCN(C)C)Cc1cccs1 | -26% | -13 | -11% | 14% | 0%
CCCCCc1ccc(OCCOCCn2c[n+](C)c3ccccc32)c(CCCCC)c1 | 2.1µM* | -94* | 2.3µM* | ? | ?
Cc1ccc(CN2CCN(/N=C/c3ccc(Cl)c([N+](=O)[O-])c3)CC2)cc1 | ? | -74* | ? | 15% | 18%
CCSc1ncc(Cl)c(C(=O)Nc2sc3c(c2C(=O)NCCOC)CCCC3)n1 | ? | . | -9% | . | .
O=C(c1ccc([N+](=O)[O-])cc1)N1CCN(c2ncc(Br)cn2)CC1 | ? | 3 | ? | 15% | 2%
O=C(Nc1ccc(S(=O)(=O)N2CCCC2)cc1)c1ccc2c(=O)n3c(nc2c1)CCCCC3 | 16µM* | -5 | ? | 2% | 4%
Cc1ccc(-n2ncc3c2CC(C)(C)CC3NC(=O)CCc2c(C)noc2C)cc1 (configuration not stated) | -27% | -9 | ? | 0% | 9%
COCCn1c(C)cc(C2=NNC(=NC3CC3)SC2)c1C | ? | -3 | ? | ? | ?

Screening results deposited in PubChem by National Center for Advancing Translational Sciences (NCATS).
